Only a selection was taken, and hits are over-represented in it overall.
ROC1-CUL1 inh: inhibitors of human ROC1-CUL1 ubiquitin ligase activity; P62877+Q13616; in vitro K48 di-Ub FRET, acceptor:donor ratio, 45 min; inhibition, % at 10 µM; 140,000 tested, 0.6% active; in the data active = inhibition above about 25%
Large screens that a line does not name were inactive.

CCCc1nn2c(N)c(C=C3C=C(Br)C=CC3=O)c(=O)nc2s1	none
Cc1nonc1C(=O)N=Nc1c2ccccc2c2nc3no[nH]c3nc12	ROC1-CUL1 inh 45
CCCCCCc1cc2c(=O)c(Oc3cc(C)cc(C)c3)c(C(F)(F)F)oc2cc1OC(=O)c1cccs1	none
COc1ccc(C(C)OC2CC(=O)CC3C(=O)c4cccc(O)c4C(=O)C23)cc1 (centres undefined)	none
COc1cc(/C=C2\C(=O)NN(c3ccccc3)C2=O)cc(Br)c1OCCCOc1ccc(C)cc1	none
COCc1c(C(=O)O)nnn1-c1ccc(Cl)cc1	none
O=C1C2C(c3ccc(F)c(Cl)c3)OC3(C(=O)c4ccccc4C3=O)C2C(=O)N1c1ccc(Br)cc1 (centres undefined)	ROC1-CUL1 inh 93
NC1=NN=C2NN(c3ccc(Cl)cc3Cl)NC12 (centres undefined)	none
CC(=O)Nc1ccc2c(c1)oc1ccccc12	none
Cc1nnc(-c2cccc(NC(=O)C3CCN(C4CCOCC4)CC3)c2)s1	none
O=C1OC(c2ccccc2)=N/C1=C\c1ccc(-c2ccc(C(=O)O)cc2)o1	none
CCN(CC)c1ccc(/C=C2/N=C(c3ccc(OC)c(OC)c3)OC2=O)cc1	none
Cc1ccc(OCCCCN2CCNCC2)c(C(C)(C)C)c1	ROC1-CUL1 inh 25
Cc1cc2c(n1Cc1ccccc1)C(=O)c1ccccc1-2	none
CN(C)CCNC(=O)CC1Sc2ccccc2NC1=O (centres undefined)	none
O=C(/C=C/c1ccco1)CC1(O)C(=O)N(Cc2ccccc2Cl)c2ccccc21 (centres undefined)	none
Cc1ccc(N=C2NC(=O)CC(C)S2)cc1 (centres undefined)	none
O=C(Nc1ccn(Cc2ccccc2Cl)n1)C(c1ccccc1)c1ccccc1	none
O=C1C2C(c3ccc(Br)cc3)OC3(C(=O)c4ccccc4C3=O)C2C(=O)N1c1ccc([N+](=O)[O-])cc1 (centres undefined)	none
COc1ccc(-c2[nH]nc3c2C(c2ccc(C(F)(F)F)cc2)C(C#N)C(=N)O3)cc1 (centres undefined)	none
COc1cc(/C=C2\C(=O)NN(c3ccccc3)C2=O)cc(Cl)c1OCCCOc1ccccc1	ROC1-CUL1 inh 93
O=C(Cc1ccc(Cl)cc1)N1CCCc2ccccc21	none
Cc1ccc(OS(=O)(=O)c2ccc(N3C(=O)CCC3=O)cc2)c(-n2nc3ccccc3n2)c1	none
CSc1nnc2n(-c3ccccc3C)c(=O)c3c4c(sc3n12)CCCC4	none
COC(=O)[C@]1(C)C[C@H](C(=O)N(C)Cc2ccncc2C)[C@H](c2ccccc2C)N1C	none
CCOC(=O)c1c(Cl)cc(C)nc1Cl	none
CC(=O)Oc1c(/C=C(\C#N)C(N)=O)[nH]c2ccccc12	ROC1-CUL1 inh 47
CCn1nc(CC(C)C)cc1C(=O)N1CCC(c2cc(=O)[nH]cn2)CC1	none
COCCC(=O)N1CCC(C2CCN(Cc3cccc(F)c3F)CC2)C1 (centres undefined)	none
COc1ccc2occ(C(=O)c3coc4ccc(OC)cc34)c2c1	none
O=c1[nH]c(-c2cccc(Cl)c2Cl)nc2sc3c(c12)CCCCCC3	none
O=C(CN1c2ccccc2-c2ccccc2S1(=O)=O)N1CCCCC1	none
CCOc1cc(/C=C2\C(=O)NN(c3ccccc3)C2=O)cc(Cl)c1OCCOc1cc(C)ccc1C	ROC1-CUL1 inh 44
Cc1nnc(SCc2cccc(C(F)(F)F)c2)[nH]c1=O	none
COc1ccc(CCN2CCCC(CN(C)Cc3ccc4nonc4c3)C2)cc1 (centres undefined)	none
CCOC(=O)Cc1[nH]nc2c1C(c1ccc(F)cc1F)C(C#N)C(=N)O2 (centres undefined)	none
CCOc1ccc(-c2nn(-c3ccccc3)cc2C2NC(=O)N=C(C)C2C(=O)OC(C)C)cc1C (centres undefined)	none
Cc1ccc(C(=O)c2coc3ccc(Br)cc3c2=O)cc1	none
N=C1/C(=C/c2cccc(OC(=O)c3cccs3)c2)C(=O)N=C2SC(c3cccs3)=NN12	ROC1-CUL1 inh 95
CCCCCCOc1ccc(/C(CCCCC/C(=N\O)c2ccc(OCCCCCC)cc2)=N\O)cc1	none
CCn1ncc(/C=C/C(=O)c2ccccc2)c1C	none
CCN=C1CC=CC=C(C(=O)/C=C/c2cccc(Cl)c2Cl)C1=O	ROC1-CUL1 inh 38
Cc1sc(C)c(-c2c(C)sc(C)c2I)c1I	none
Brc1cccc(CNCc2ccccn2)c1	none
O=C(O)c1ccc(-c2ccc(-c3nc4sc5c(c4c(=O)[nH]3)CCCCC5)o2)cc1	none
Cc1ccc2c(c1)-c1c(ssc1=S)C(C)(C)N2C(=O)Nc1ccc(Cl)cc1	none
Cc1ccccc1/C=C/C(=O)C1C=C(Br)C=CC(=O)C1=O (centres undefined)	none
CCOc1ccc(-n2nc3ccc(NC(=O)c4cc(OC)cc(OC)c4)cc3n2)cc1	none
CCOc1cc(/C=C2\C(=O)NN(c3ccc(C)c(C)c3)C2=O)ccc1O	none
N#Cc1c(SCC(=O)c2ccc(F)cc2)nc2c(c1-c1cccnc1)CCC2	none
CCOC(=O)c1cccc(-n2c(C)cc(C=C3C(=O)N(C)C(=O)N(C)C3=O)c2C)c1	none
O=C(Nc1ccc(O)cc1C(=O)O)c1ccc(Oc2ccc(C(=O)Nc3ccc(O)cc3C(=O)O)cc2)cc1	none
COc1cc(CO)cc(Br)c1OCC(=O)O	none
CN=C1CC=C(Br)C=C(C(=O)/C=C/c2cccc(OC)c2)C1=O	ROC1-CUL1 inh 44
Cc1cc(NS(=O)(=O)c2ccc(NC(=O)C(C)Oc3ccc(F)cc3)cc2)nc(C)n1 (centres undefined)	none

Assay outcomes (PubChem)
